Source: PubChem (The Scripps Research Institute Molecular Screening Center)
CHRM1 antagonist: blocks human M1 muscarinic receptor | CHO-K1 hM1, Fluo-8 calcium fluorescence, ACh EC80 antagonist | inhibition, % at 3 µM | hit rate 1.3% among 360,000 | AID 588852;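 active = percent inhibition above its own plate's cutoff, namely the mean of that plate's compound wells plus 3 SD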;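 note: peak over basal fluorescence ratio during 140 s after agonist addition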
Target sequence (P11229 whole entry, looked up): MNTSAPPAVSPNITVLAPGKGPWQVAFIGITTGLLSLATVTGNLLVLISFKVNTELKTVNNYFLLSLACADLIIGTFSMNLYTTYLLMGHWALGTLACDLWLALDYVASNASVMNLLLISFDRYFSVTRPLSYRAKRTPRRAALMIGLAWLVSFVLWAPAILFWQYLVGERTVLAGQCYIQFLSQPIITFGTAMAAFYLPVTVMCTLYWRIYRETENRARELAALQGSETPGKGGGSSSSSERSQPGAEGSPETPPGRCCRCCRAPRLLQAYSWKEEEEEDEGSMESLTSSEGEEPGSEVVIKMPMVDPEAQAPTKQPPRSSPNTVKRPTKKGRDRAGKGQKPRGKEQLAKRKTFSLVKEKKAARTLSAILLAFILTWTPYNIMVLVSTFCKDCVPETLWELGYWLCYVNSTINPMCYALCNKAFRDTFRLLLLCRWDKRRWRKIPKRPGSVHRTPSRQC
CHO-K1 Ca antag: nonselective inhibitor or artifact in parental CHO-K1 cells. ATP-induced calcium, Fluo-8 fluorescence. hit rate 0.6% among 360,000. AID 602250. inhibition, % at 3 µM;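 active = inhibition above a per-plate cutoff, the plate's mean sample inhibition plus 3 SD, cut at about 24% in these data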
M1 ag parental: nonselective activator or artifact in parental CHO-K1 cells. Fluo-8 calcium fluorescence; scaled to maximal ATP response, vehicle zero. activation, % at 3 µM. hit rate 0.48% among 360,000; in the data active = activation above about 15%;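 note: untransfected CHO-K1 host cells lacking M1 receptor as counterscreen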
M1 ag: agonists of human M1 muscarinic receptor; P11229; CHO-K1 hM1, Fluo-8 calcium fluorescence, agonist mode; 0% DMSO, 100% acetylcholine EC100; activation, % at 3 µM; hit rate 0.33% among 360,000; AID 588814;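 active = activation above the run's mean compound activation plus 3 SD, cut at about 16% in these data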;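 note: peak over basal fluorescence ratio within a 140 s kinetic read after compound addition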
M1 PAM: human CHRM1 positive allosteric modulation; CHO-K1 hM1, Fluo-8 calcium fluorescence, ACh EC20; 0% = ACh EC20, 100% = maximal ACh; activation, % at 3 µM; hit rate 0.088% among 360,000; P11229; AID 588819; in the data active = activation above about 19%, passing the limit was not always enough
CHO-K1 Ca PAM: M1 PAM counterscreen hit in parental CHO-K1 cells; activation, % at 3 µM; hit rate 0.02% among 360,000; ATP EC20, Fluo-8 calcium fluorescence; 0% at ATP EC20, 100% at ATP max;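 active = activation above the run cutoff, the mean activation of all test compounds plus 3 SD, cut at about 40% in these data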;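 note: peak over basal fluorescence ratio in a 140 s read after ATP addition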
Each line names hits and unclear results; the compound was inactive in the other large screens. Rows were chosen to be rich in hits. Some 2.3% of all compounds tested hit in one or more screens of this group.

COc1cccc(C(=O)C[n+]2ccccc2/C=N/O)c1	CHRM1 antagonist 26.9
CC12CCC(C(NC(=S)NN)C1=O)C2(C)C (centres undefined)	none
CCOc1ccc(NC(=S)NC(=O)/C=C/c2ccc(Br)cc2)c([N+](=O)[O-])c1	CHRM1 antagonist 37
CC(=O)c1cccc(CN2CCC(C(=O)Nc3ccc(Oc4cccnc4)cc3)CC2)c1	CHRM1 antagonist 30
COCc1cc(=O)c2ccccc2o1	none
CC(C)NS(=O)(=O)c1ccc(OCC(=O)N2CCN(c3ccccc3)CC2)cc1	none
Fc1ccc2c(c1)Sc1ccc(Cl)cc1CC2N1CCN(CCC2OCCO2)CC1 (centres undefined)	CHRM1 antagonist 75.3
O=C(OCCO)c1c(-c2ccccc2)oc2c1C(OCCO)CCC2 (centres undefined)	none (no result: CHRM1 antagonist, M1 ag, M1 PAM)
CC[n+]1c(/C=C/c2cc([N+](=O)[O-])ccc2O)ccc2ccccc21	CHO-K1 Ca antag 24
C=CCC1c2cccc(C(=O)OC)c2C(=O)N1c1ccccc1 (centres undefined)	CHO-K1 Ca antag 23.7
CCCCN(CCCC)c1cn[nH]c(=O)c1Cl	CHRM1 antagonist 26.9
Cc1ccc(C)c(N/C(N)=N/c2nc(C)cc(C)n2)c1	CHO-K1 Ca antag 35, M1 ag parental 27
CCN(CC)CCNC(=O)CNC(=O)c1nn(-c2ccc(OC)cc2)c(=O)c2ccccc12	none
CCN1CCCC1CNCc1ccccc1OCc1ccc(F)cc1 (centres undefined)	CHRM1 antagonist 31.7
O=C(Nc1ccccc1N1CCOCC1)c1ccc(Cl)c(S(=O)(=O)NCc2ccco2)c1	M1 ag parental 16.6
Cc1c(C#N)c2n(c1C)CCCC(=O)N2	none
CC(C)CN(CC(C)C)C(=O)Nc1cccc([N+](=O)[O-])c1	M1 ag parental 15
CN(Cc1ccc(F)cc1)C(=O)C(Cc1ccccc1)NC(=O)c1ccccc1 (centres undefined)	none
CN(C(=O)c1ccc(NC(=O)Cc2ccc(NC(=O)C3CCN(C(=O)C4CC4)CC3)cc2)cc1)C1CCCC1	M1 PAM 27.0
COC(=O)C1(c2ccccc2)NC(c2cccs2)C2C(=O)N(C)C(=O)C21 (centres undefined)	none
O=C(O)c1cccc(S(=O)(=O)Nc2ccccc2N2CCOCC2)c1	CHRM1 antagonist 54.2
Cc1sc2ccccc2[n+]1CC(=O)c1ccccc1	none
Cn1c(-c2ccccc2)cnc1NCc1cc2c(cc1[N+](=O)[O-])OCO2	none
CC(C)(C)Cc1c(-c2ccc(Br)cc2)nc2ccc(Cl)cn12	CHRM1 antagonist 26
C[C@H](CO)N1C[C@H](C)[C@@H](CN(C)C(=O)Nc2ccccc2)Oc2c(NS(=O)(=O)c3ccc(F)cc3)cccc2C1=O	M1 PAM 26
Cc1ncc(CN2CCCC(C(=O)Nc3ccc(-c4cscn4)cc3)C2)cn1 (centres undefined)	none
CCC(=O)Nc1ccc2c(c1)nc(CCN1CCN(c3ccccc3)CC1)n2C	CHRM1 antagonist 42.8
CC1(C)C(=O)Nc2ccccc2N1C(=O)COC(=O)CNS(=O)(=O)c1ccc(F)c(F)c1F	CHO-K1 Ca antag 24
CCOCCN1CCN(C2c3ccccc3CSc3ccccc32)CC1 (centres undefined)	CHRM1 antagonist 100.2
N/C(Cn1cncn1)=N\NC(=O)C(=O)Nc1cccc(C(F)(F)F)c1	none
CCCCCn1c(CN2CC(C)OC(C)C2)nc2c1c(=O)n(C)c(=O)n2C (centres undefined)	CHO-K1 Ca antag 23.8
CCOC(=O)C1CCCN(Cc2nc(N)nc(Nc3ccccc3OC)n2)C1 (centres undefined)	M1 ag 19.5
Cc1ccc(CN(C)C(=O)C2CCC(=O)N(CCc3ccccc3)C2)o1 (centres undefined)	none
Nc1[nH]n2c(=O)cc(-c3ccccc3)nc2c1N=Nc1ccccc1	none
Fc1ccc(NC(=S)N2CCCN(c3ccc(C(F)(F)F)cn3)CC2)c(F)c1	CHRM1 antagonist 34, CHO-K1 Ca antag 24
Cc1cc(C)c(C(=O)OCC(=O)Nc2cccc(S(=O)(=O)N3CCCCC3)c2)c(C)c1	none
N#CCCN1CCN(CCC#N)c2ccccc21	none
N#Cc1cc(C(=O)c2cc(F)ccc2O)cn(-c2nccs2)c1=O	M1 ag parental 55, M1 ag 54
O=C(O)c1ccc(CN2C(=O)c3ccc(Oc4ccc([N+](=O)[O-])cc4)cc3C2=O)cc1	none
O=C(COc1ccc(CNC[C@H]2O[C@@H](n3ccc(=O)[nH]c3=O)[C@H](O)[C@@H]2O)cc1)Nc1nccs1	none
COC(=O)C1=NNC(C(=O)OC)C1c1ccccc1 (centres undefined)	none
Clc1ccc(C[n+]2cc(-c3ccccc3)n3c2CCCCC3)c(Cl)c1	none
COc1ccc(S(=O)(=O)N(C)c2ccc(C(=O)N3CCC(C(N)=O)CC3)cc2)cc1	none
CC(=O)c1ccc(S(=O)(=O)N2CCC(c3nnc(SCCN4CCCC4)n3C)CC2)cc1	none
Cc1ccc(O)c(C(=O)c2cc(C#N)c(=O)n(-c3nccs3)c2)c1	M1 ag parental 40, M1 ag 22
CCC1CCCCN1CCCNC(=O)CNC(=O)c1nn(-c2ccc(OC)cc2)c(=O)c2ccccc12 (centres undefined)	CHRM1 antagonist 40
CCOC(=O)Cn1c(-c2ccccc2)cc(SC)c(C#N)c1=O	CHRM1 antagonist 52
CCOC(=O)C1(CCOc2ccccc2)CCN(Cc2ccc(NC(C)=O)cc2)CC1	none
CN(Cc1ccccc1)S(=O)(=O)c1ccc(NS(=O)(=O)Cc2ccccc2)cc1	CHRM1 antagonist 30
Cc1ccc(-n2c(-c3ccccc3)c[n+]3c2CCc2ccccc2-3)c(C)c1	CHRM1 antagonist 55
O=C(Cc1c(F)cccc1Cl)NNC(=O)c1ccncc1	none
COC(=O)c1c(NC(=O)C(C)C)sc(C(=O)N2CCOCC2)c1C	none
CCOC(=O)C1CCN(C(=O)CCNS(=O)(=O)c2ccc3c(c2)CCN3C(=O)CC)CC1	CHO-K1 Ca antag 58
C[C@H](CO)N1C[C@H](C)[C@H](CN(C)C(=O)OCc2ccccc2)OCc2cnnn2CCCC1=O	none
COC(=O)c1ccc(CN2CCC(n3nccc3NC(=O)C3CCCC3)CC2)cc1	M1 ag 21.3
O=C(C[C@H]1C/C=C\CCCC(=O)OC[C@H]2CCCN2C1=O)NCCO	none
CCN1CCN(c2ccc(NC(=O)c3cc4ccccc4cc3OC)cc2C)CC1	CHRM1 antagonist 99
CC(C(=O)c1ccc(-c2ccccc2)cc1)[n+]1cccc(NC(=O)c2ccccc2)c1 (centres undefined)	CHRM1 antagonist 50
CCc1nc2ccc(C(=O)N(C)Cc3ccccc3)cn2c1N(C)CCCc1ccccc1	none
